Active and inactive are the calls of the source. Calls follow the shape of the dose curve; as a rule, active = well fitted inhibition curve with a large enough effect; inactive = no such curve, though single readings can be large or run the other way.
Molecular target: 4'-phosphopantetheinyl transferase ffp (Bacillus subtilis) (UniProt Q9F4F7)
Assay: Inhibitos of Bacillus subtilis Sfp phosphopantetheinyl transferase (PPTase): Dry Powder Followup
Conditions: purified Sfp PPTase enzyme assay, dry powder retest
Text: The covalent attachment of a phosphopantetheinyl (4'-PP) arm to a variety of synthases and other proteins is a key posttranslational protein modification. The 4'-PP is installed on the proteins post-translationally from coenzyme A (CoA) on a conserved serine residue by action of phosphopantetheinyl transferase (PPTase) enzymes. Phosphopantetheinylation is essential for synthase activity, and removal of the PPTase gene precludes natural product synthesis in microorganisms, or in the case of fatty acid biosynthesis, renders the organism unviable. PPTase enzymes belong to a distinct structural superfamily. Within bacteria, these enzymes are grouped into two classes based upon primary structure, the AcpS-Type and Sfp-Type PPTases.
Sfp-type PPTases, corresponding to an activator of surfactin production in Bacillus subtilis, are responsible for modifying type I polyketide and nonribosomal peptide synthases of prokaryotes. Sfp-type PPTases are responsible for the activation of a variety of pathogen-associated virulence factors. Among these compounds are toxins such as mycolactone from Mycobacterium ulcerans, siderophores such as vibriobactin from Vibrio cholerae or mycobactin from Mycobacterium tuberculosis, as well as the mycolic acids which form the waxy cell wall of Mycobacteria. The biosyntheses of these natural products are considered attractive targets for drug design.
In search of small molecule Sfp-PPTase inhibitors, a fluorescence quenching assay was developed for detection of Bacillus subtilis Sfp-PPTase enzymatic activity in a miniaturized high-throughput format. The consensus ybbr acceptor peptide DALEFIASKLA was N-terminally labeled with Black Hole Quencher-2 (BHQ-2) and used in combination with rhodamine-labeled coenzyme A as a co-substrate.
Inhibition of Sfp-PPTase was detected by recording the fluorescence intensity change over a 30-minute reaction period at a 525 nm excitation and 598 nm emission. Reagents were supplied by Michael Burkart and Timothy Foley, University of California at San Diego.
This assay is a followup of dry powder purchasing, QC'ing of samples and retesting in the primary screening protocol.
Assay Buffer: 50 mM Hepes-Na pH 7.6, 10 mM MgCl2, 0.01% Nonidet P-40, and 0.01% BSA.
3 uL of Sfp-PPTase enzyme (final concentration 15 nM) and 1 uL of substrate mixture (final concentration for rhodamine-CoA and BHQ-2-YbbR 5 uM and 12.5 uM, respectively) dispensed in columns 1, 2, 5 - 48. Columns 1 and 2 used to generate neutral control (uninhibited reaction)
Three uL of reagents, consisting of buffer (in columns 3 and 4 as negative control) and Sfp-PPTase (in columns 1, 2, 5 - 48) were dispensed into 1,536-well Greiner black solid bottom plate. Compounds (23 nL) were transferred via Kalypsys pintool equipped with 1,536-pin array. The plate was incubated for 15 min at room temperature, followed by the addition of 1 uL substrate to start the reaction. The plate was then centrifuged at 1000 rpm for 15 seconds, and the fluorescence intensity recorded on a ViewLux High-throughput CCD imager (Perkin-Elmer) using standard BODIPY optics (525 nm excitation and 598 nm emission). The plate was then incubated for 30 minutes, and a second read on the ViewLux was performed. The fluorescence intensity difference over the 30-minute period was used to calculate the respective reaction rate for each well.

4'-phosphopantetheinyl transferase ffp (Bacillus subtilis), sequence (Q9F4F7 whole entry, looked up): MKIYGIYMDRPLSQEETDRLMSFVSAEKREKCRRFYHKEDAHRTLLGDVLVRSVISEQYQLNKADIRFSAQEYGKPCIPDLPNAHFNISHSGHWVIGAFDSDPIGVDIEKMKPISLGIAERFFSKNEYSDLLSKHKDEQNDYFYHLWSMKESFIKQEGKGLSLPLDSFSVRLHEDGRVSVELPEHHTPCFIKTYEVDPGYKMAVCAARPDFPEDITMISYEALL

Potency, active:
O=C(Nc1ccc(F)cc1)C1=CC(=O)N2CCN=C2S1 11.8 µM
CCOC(=O)c1c(-c2ccc(C)o2)csc1NC(=O)CSc1nnnn1-c1ccccc1 2.35 µM
O=C(CSc1ncnc2sc3c(c12)CCCCC3)NCc1ccco1 23.5 µM
FC(F)(F)C1CCCN(c2nsc3ccccc23)C1 (centres undefined) 2.35 µM
CCOC(=O)c1c(-c2ccc(OC)cc2)csc1NC(=O)C1CCCO1 (centres undefined) 14.8 µM
Cc1nc(SCC(=O)c2ccc(F)cc2)n[nH]1 83.5 µM
COC(=O)c1c(NC(=O)COC(=O)c2ccc(Cl)cc2[N+](=O)[O-])sc2c1CCCCC2 37.3 µM
COC(=O)c1sc(NC(=O)c2cc(-c3ccccc3)nc3ccccc23)c(C#N)c1C 5.91 µM
Cc1ccnc(NC(=S)N2CCN(c3cccc(C(F)(F)F)c3)CC2)c1 14.8 µM
CCOC(=O)c1cc(-c2ccccc2)sc1NC(=O)c1ccc(OC)cc1 23.5 µM
CCN1CCN(C(=S)c2ccc(O)cc2)CC1 2.35 µM
CC(C)(C)Cc1nnc(NC(=O)CSc2ccccc2)s1 5.91 µM
O=C(Nc1nnc(COc2ccc(Cl)cc2)s1)c1cccs1 18.7 µM
CNC(=O)c1c(N)sc2c1CCCCC2 8.35 µM
CCOC(=O)c1nc(NCc2ccccc2)sc1C 16.7 µM
Cc1ccc(C2=CSC(NC(=O)CSc3nncn3C)=NN2)cc1 21 µM
CN(C)c1ccc(C(=S)N2CCN(Cc3ccccc3)CC2)cc1 5.27 µM
CCOC(=O)c1c(C)[nH]c(C2=CSC(=NC3CC3)NN2)c1C 18.7 µM
Clc1ccccc1-c1nnc2n1N/C(=C/Cc1ccccc1)S2 2.96 µM
c1csc(-c2nn3c(C4COc5ccccc5O4)nnc3s2)c1 (centres undefined) 21 µM
COc1ccc(OC)c(Nc2nc(=O)c3cccnc3s2)c1 13.2 µM
CCc1c(C)sc(NC(=O)C2CCCCC2C(=O)O)c1C(N)=O (centres undefined) 2.35 µM
O=C(Nc1nnc(COc2ccc(Cl)cc2)s1)c1ccco1 14.8 µM
Nc1c(C(=O)Nc2ccccc2F)sc2nc(-c3ccco3)ccc12 10.5 µM
O=C(CSc1ccccc1)Nc1nnc(COc2ccc(Cl)cc2)s1 6.63 µM
O=C(CN1C(=O)CC(c2ccco2)Sc2ccccc21)Nc1ccccc1F (centres undefined) 26.4 µM
C(/Cc1ccccc1)=C1\Nn2c(Cn3cnc4ccccc43)nnc2S1 21 µM
C(=C1\Nn2c(COc3ccccc3)nnc2S1)/c1ccccc1 5.27 µM
CCC(C)(C)n1nnnc1C(c1ccc(O)c(OC)c1)N1CCc2ccccc2C1 (centres undefined) 21 µM
COC(=O)Nc1sc2c(c1C(N)=O)CCC(C)C2 (centres undefined) 26.4 µM
O=C(CSc1nc2scc(-c3ccco3)c2c(=O)n1-c1ccccc1)NCC1CCCO1 (centres undefined) 3.32 µM
S=C(Nc1ccccn1)c1ccccn1 26.4 µM
CCOC(=O)c1c(NC(=O)c2ccccc2Cl)sc2c1CCc1ccccc1-2 2.64 µM
O=C(/C=C/c1ccccc1)Nc1cccc(S(=O)(=O)Nc2ccccc2F)c1 0.527 µM
